Source: the supplement of paper PMC8975748
Where a name gives a salt, the structure may show the parent alone.

tested on: Saccharomyces cerevisiae BY4741 SeMeCo community; assay: z-score of subpopulation abundance vs DMSO median, subpopulation auxotrophic for LUM; higher = larger share of this subpopulation than in DMSO controls; details: 10 µM; 24 h; SM minimal medium; subpopulation (auxotrophy): LUM
Protocol: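 Fluorescent four-plasmid SeMeCo (self-establishing metabolically cooperating S. cerevisiae BY4741 community; plasmids pH-mRuby2, pL-mWasabi, pU-eCFP, pM-TagRFP657) was grown 24 h in minimal SM medium with each Selleck FDA-approved drug at 10 µM in 384-well plates. Cells were fixed and imaged by high-content confocal microscopy. For each auxotrophic subpopulation (and the prototroph), a z-score gives the deviation from the DMSO vehicle-control population median.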

In order of falling “z-score of subpopulation abundance” value:
1. Nc1nc(N)nc(NC2CC2)n1 [Cyromazine]  0.89
2. COc1ccc2[nH]cc(CCN)c2c1 [5-Methoxytryptamine]  0.78
3. CC(C)=CCOc1c2occc2cc2ccc(=O)oc12 [Imperatorin]  0.74
4. COc1cc2c(cc1OC)C1CC(=O)C(CC(C)C)CN1CC2 (stereo not given) [Tetrabenazine (Xenazine)]  0.67
5. C[C@H]1O[C@H](O[C@H]2[C@H](O)[C@@H](O)[C@@H](O)[C@H](O)[C@@H]2O)[C@@H](N)C[C@@H]1NC(=N)C(=O)O [Kasugamycin hydrochloride]  0.34
6. CN1[C@@H]2CC[C@H]1C[C@@H](OC(=O)C(CO)c1ccccc1)C2 (stereo not given in full) [Atropine sulfate monohydrate]  0.28
7. CC(C)(O)C(Cl)(Cl)Cl [Chlorobutanol]  0.26
8. C#C[C@]1(O)C=C[C@H]2[C@@H]3CCC4=CC(=O)CC[C@@H]4[C@H]3CC[C@@]21CC [Gestodene]  0.24
9. C=CCN1C[C@H](C(=O)N(CCCN(C)C)C(=O)NCC)C[C@@H]2c3cccc4[nH]cc(c34)C[C@H]21 [Cabergoline]  0.18
10. CN(C)[C@@H]1C(=O)C(C(N)=O)=C(O)[C@@]2(O)C(=O)C3=C(O)c4c(O)cccc4[C@@](C)(O)[C@H]3[C@H](O)[C@@H]12 [Oxytetracycline (Terramycin)]  0.18
11. Oc1cc(Cl)ccc1Oc1ccc(Cl)cc1Cl [Triclosan]  0.02
12. CN(C)[C@@H]1C(=O)C(C(N)=O)=C(O)[C@@]2(O)C(=O)C3=C(O)c4c(O)cccc4[C@@](C)(O)[C@H]3[C@H](O)[C@@H]12 [Oxytetracycline Dihydrate]  0.01
13. COc1ccc(C(CN(C)C)C2(O)CCCCC2)cc1 (stereo not given) [Venlafaxine]  0
14. CCN(C)C(=O)Oc1cccc([C@H](C)N(C)C)c1 [Rivastigmine Tartrate]  -0.01
15. CCN(CC)CCOC(=O)C(O)(c1ccccc1)c1ccccc1 [Benactyzine hydrochloride]  -0.06
16. C=CC[C@]1(O)CC[C@H]2[C@@H]3CCC4=CC(=O)CCC4=C3C=C[C@@]21C [Altrenogest]  -0.14
17. Cn1cc(C2=C(c3cn(C4CCN(Cc5ccccn5)CC4)c4ccccc34)C(=O)NC2=O)c2ccccc21  -0.2
18. CCOC(=O)Nc1ccc(NCc2ccc(F)cc2)cc1N [Retigabine]  -0.25
19. CC[C@@]1(O)C(=O)OCc2c1cc1n(c2=O)Cc2cc3ccccc3nc2-1 [Camptothecin]  -0.25
20. CCN(C)C(=O)Oc1cccc([C@H](C)N(C)C)c1 [Rivastigmine]  -0.27
21. CCC1=C[C@H]2CN3CCc4c([nH]c5ccccc45)[C@](C(=O)OC)(C2)[C@H]13 [Catharanthine]  -0.3
22. CN1[C@@H]2C[C@@H](OC(=O)[C@H](CO)c3ccccc3)C[C@H]1[C@@H]1O[C@@H]12 [Scopolamine HBr trihydrate]  -0.33
23. CN(C)C(=O)Oc1ccc[n+](C)c1 [Pyridostigmine Bromide]  -0.35
24. CC[C@H]1CN2CC[C@]3(C(=O)Nc4ccccc43)[C@@H]2C[C@@H]1/C(=C\OC)C(=O)OC [Rhynchophylline]  -0.36
25. CN[C@@H]1[C@@H](O)[C@@H](O[C@@H]2[C@@H](O)[C@H](O[C@H]3O[C@H]([C@@H](C)O)[C@@H](O)[C@H](O)[C@H]3N)[C@@H](N)C[C@H]2N)OC[C@]1(C)O [Geneticin (G418 Sulfate)]  -0.36
26. CN1C(=O)COc2c(C(=O)NC3CN4CCC3CC4)cc(Cl)cc21 (stereo not given) [Azasetron HCl]  -0.38
27. O=c1cccc2n1C[C@@H]1CNC[C@H]2C1 [Cytisine]  -0.47
28. CC(=O)OCC1=C(C(=O)O)N2C(=O)C(N)C2SC1 (stereo not given) [7-Aminocephalosporanic acid]  -0.51
29. COc1ccc2c(c1)[C@]13CCCC[C@@H]1[C@H](C2)N(C)CC3 [Dextromethorphan hydrobromide hydrate]  -0.51
30. Cc1cc(O)ccc1Cl [Chlorocresol]  -0.61
31. CCCN1C[C@H](CSC)C[C@@H]2c3cccc4[nH]cc(c34)C[C@H]21 [Pergolide Mesylate]  -0.65
32. CN(C)[C@@H]1C(=O)C(C(N)=O)=C(O)[C@@]2(O)C(=O)C3=C(O)c4c(O)ccc(Cl)c4[C@@](C)(O)[C@H]3C[C@@H]12 [Chlortetracycline HCl]  -0.67
33. N#Cc1nn(-c2c(Cl)cc(C(F)(F)F)cc2Cl)c(N)c1[S+]([O-])C(F)(F)F (stereo not given) [Fipronil]  -0.72
34. C[C@@H]1O[C@@H](O[C@H]2C[C@@H](O)[C@]3(CO)[C@H]4[C@H](O)C[C@]5(C)[C@@H](C6=CC(=O)OC6)CC[C@]5(O)[C@@H]4CC[C@]3(O)C2)[C@H](O)[C@H](O)[C@H]1O [Ouabain]  -0.83
35. N[C@@H]1C[C@H]1c1ccccc1 [Tranylcypromine (2-PCPA) HCl]  -0.84
36. CC(NC(C)(C)C)C(=O)c1cccc(Cl)c1 (stereo not given) [Amfebutamone (Bupropion) HCl]  -0.86
37. CN1[C@@H]2C[C@@H](OC(=O)[C@H](CO)c3ccccc3)C[C@H]1[C@@H]1O[C@@H]12 [Scopolamine HBr]  -0.9
38. C[N+]12CCC(CC1)C(OC(=O)C(O)(c1ccccc1)c1ccccc1)C2 (stereo not given) [Clidinium Bromide]  -0.9
39. C[C@@H]1CC[C@H]2[C@@H](C)C(=O)O[C@@H]3O[C@@]4(C)CC[C@@H]1[C@]32OO4 [Artemisinin]  -0.97
40. CC[N+](C)(CC)CCOC(=O)C(O)(c1ccccc1)c1ccccc1 [Methylbenactyzine Bromide]  -1.06
